Screening data as filed in PubChem BioAssay.
IP6K1 inh: IP6K1 kinase inhibition | activity change, % (series mostly up to about 58 µM) | AID 1645851 | Q92551 | IP6K1 kinase, ADP-Glo luminescence, 2 h; active compounds read low | 140,000 compounds, 0.81% hits; in the data active = activity change below about -25%; note: % is set by controls: 0 for no effect and ±100 for the full control effect
Target sequence (Q92551 whole entry, looked up): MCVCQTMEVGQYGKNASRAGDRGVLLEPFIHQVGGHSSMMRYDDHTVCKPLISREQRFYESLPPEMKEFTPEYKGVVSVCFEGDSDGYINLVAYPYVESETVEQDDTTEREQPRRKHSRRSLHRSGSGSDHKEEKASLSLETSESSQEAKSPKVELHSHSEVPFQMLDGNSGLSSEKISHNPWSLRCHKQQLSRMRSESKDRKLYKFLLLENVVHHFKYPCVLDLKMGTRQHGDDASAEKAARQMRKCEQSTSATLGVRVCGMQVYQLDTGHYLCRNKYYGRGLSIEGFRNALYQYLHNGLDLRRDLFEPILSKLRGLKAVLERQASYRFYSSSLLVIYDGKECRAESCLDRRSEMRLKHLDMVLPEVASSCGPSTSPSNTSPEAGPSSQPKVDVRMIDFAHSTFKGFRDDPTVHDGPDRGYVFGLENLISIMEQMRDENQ
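ADP-Glo luminescence measures ADP made by human IP6K1 during a 2 h RT reaction with ATP/IP6 (mix at 1.3 mM/130 uM); top library doses 57.5 and 19.1 uM final.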
KDM5B inh: blocks human KDM5B histone demethylase activity | Q9UGL1 | KDM5B demethylase, FDH-coupled NADH fluorescence (FDH is formaldehyde dehydrogenase) | Potency, µM (doses to about 57.7 µM), actives largely listed as inhibitors | 220,000 compounds, 2.6% hits | AID 1347165; active = well fitted inhibition curve with a large enough effect; inconclusive = small, poorly fitted or top-dose-only effect; inactive = no such curve, though single readings can be large or run the other way; note: potency is the fitted concentration of half-maximal effect; 0% is about no effect; nearly all actives have a fitted effect of over 70% in size
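Compound dilutions met 200 nM (final) KDM5BΔAP for 10 min at room temperature before substrate addition. The substrate mix held 12.5 µM H3K4me3 with cofactors 25 µM α-ketoglutarate and 50 µM Fe²⁺. NADH signal gain over 30 min defined activity.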
Active calls of the source: *; i = inactive; ? = inconclusive; nt = not tested or not shown. Only some compounds are listed: those with a hit (about 2.8% of all), similar ones and a draw of the others.

SMILES	IP6K1 inh	KDM5B inh
COc1cccc(C(=O)N[C@@H]2CN(C)C[C@H]2CN(C)C)c1OC	-7	?
COCCNC(=O)c1cc(C2CC2)nc2c1c(C1CCCN1)nn2C (stereo not drawn)	4	79µM*
Cn1c(C(=O)NCCN2CCOCC2)nc2nc(-c3ccccc3)c(Cl)cc21	6	35µM*
Cc1ccoc1C(=O)OCc1ccccc1C#N	nt	i
Cc1noc(-c2ccn3c(CNC(=O)Cc4ccc(OC(F)(F)F)cc4)nnc3c2)n1	-4	?
COCc1ccc2c(c1)c(OC(C)(C)C(=O)NCC(F)(F)F)nn2Cc1ccccc1	-8	?
CCSc1ncc(Cl)c(C(=O)Nc2nnc(CC)s2)n1	1	i
O=C(NCc1cccnc1)c1nc(-c2ccc(Cl)nc2)c2ccccn12	-12	89µM*
COCCNC[C@@H]1C=C(C)[C@H](Cc2nnc(-c3ccc(N(C)C)cc3)o2)C[C@H]1C(C)C	2	28µM*
CSc1ccc(-c2cccc(C(=O)NCCN[S+](=O)([O-])c3ccc(C)cc3)c2)cc1	-8	nt
Cc1noc(C)c1-c1cc2c(cc(C)n2CCN(C)C)c(Nc2ccncn2)n1	-14	32µM*
COc1cccc(CNC(=O)c2cc(-c3ccsc3)nc3c2cnn3C)c1	-3	nt
COc1ccc(C(=O)COC(=O)/C=C/c2c(Cl)nc3sccn23)cc1Br	nt	i
NC1CCc2nn(CC(=O)N3CCCN(c4ncccn4)CC3)c(=O)n2CC1 (stereo not drawn)	-9	28µM*
CCOc1ccc(-c2nc(NC(=O)c3cc(OC)c(OC)c(OC)c3)sc2C)cc1	nt	i
O=C(NCc1nnc2ccc(-c3ccccc3)nn12)c1cccc(Br)c1	15	22µM*
COc1ccccc1-c1ccc2c(C(=O)NCc3cccc(Cl)c3)nn(C)c2n1	6	nt
Clc1ccc(CN2CCC[C@H]2c2nc(-c3ccc(N4CCOCC4)nc3)no2)cc1	25	35µM*
CC(C)NC(=O)N1CCN(c2ccc3nnc(-c4ccccc4)n3n2)CC1	9	nt
CCc1ccccc1NC(=O)Nc1nnc(N(CC)c2ccccc2)s1	-5	i
CCCCN(Cc1cc2cc(C)ccc2[nH]c1=O)S(=O)(=O)c1ccc(Cl)cc1	nt	i
CCOCCCNC(=O)c1cc2c(=O)[nH]c(-c3ccccc3)cn2n1	-3	?
FC(F)(F)c1cccc(-c2noc(-c3ccc(Br)cc3)n2)c1	nt	i
C1=C(c2nc(-c3ccncc3)cc3c2ccn3Cc2cccnc2)CCOC1	-19	?
COc1ccccc1-c1cc2c(ccn2C)c(C(=O)NCc2cnccn2)n1	-13	32µM*
SMILES	IP6K1 inh	KDM5B inh
CCCCS(=O)(=O)N[C@@H]1CN(c2ncccn2)C[C@H]1CN(C)C	3	32µM*
COCCOc1ccc(C(=O)NC(C)(C)C)cc1Br	nt	i
CC(C)c1ccc2cc(C(=O)NCC3CCS(=O)(=O)C3)[nH]c2c1 (stereo not drawn)	nt	i
Cc1ccc(NC(=O)c2cc3n(n2)CC(c2ccc(Cl)cc2)OC3)cc1F (stereo not drawn)	26	28µM*
CCc1nc2c(=O)n(CC(=O)NCc3ccc(F)cc3Cl)nc(C)c2s1	7	i
CN(C)C[C@@H]1CN(C2CCOCC2)C[C@H]1NC(=O)Cc1ccsc1	9	?
CN(C)C(=O)c1ccc2c(c1)N(C)C(CC(=O)NC(C)(C)c1ccccc1)CO2 (stereo not drawn)	9	i
CNC(=O)c1cc(-c2ccc(F)cc2OC)cc2c1OCCN2Cc1cccnc1	-18	40µM*
CN(C)c1ccc(-c2noc([C@@H]3CCCN3Cc3ccc(CO)o3)n2)cn1	6	?
Cc1cccc(C(=O)Nc2cccc(-c3cn4ccccc4n3)c2)c1	nt	i
COCCN1C(=O)CS(=O)C12CCN(C(=O)c1cccc3[nH]ccc13)CC2 (stereo not drawn)	8	28µM*
Cc1ccccc1C(=O)OCc1cc(=O)n2nc(C3CCCCC3)sc2n1	10	i
O=c1c2nc(Nc3cccc(F)c3)ccc2ncn1Cc1ccccc1	6	?
Cc1ncc(-c2c(-c3ccccc3)ncn2CC(c2ccco2)N2CCCC2)[nH]1 (stereo not drawn)	-25	25µM*
C=CCN1CCN(C(=O)/C=C/c2ccccc2)CC1	nt	i
Cc1ccc(NC(=O)Nc2ccc(C)n(CC(=O)Nc3ccc(C)cc3C)c2=O)cc1	-6	i
CCN(CC)CCN1Cc2c(sc(C)c2C)N(C(=O)c2ccc(OC)cc2)C1	nt	i
CCCCC(=O)OCc1c(C(=O)OCC)sc(N)c1C#N	nt	i
O=c1c2cc(-c3ccc(F)cc3)nn2ccn1CC(O)c1ccc2c(c1)OCO2 (stereo not drawn)	0	32µM*
Cc1cccc(-c2cccc(CCOc3cnc4c(ccn4CC(=O)O)c3)c2)c1	-10	32µM*
COc1cc(Cl)c(C)cc1NC(=O)Cn1ncc2c3ccccc3n(Cc3ccccc3)c2c1=O	7	i
N#Cc1ccc(CN2C[C@@H]3C(=O)N(CCN4CCc5ccccc5C4)C(=O)[C@@H]3C2)cc1	-17	25µM*
O=C(NC1CCN(c2ccc3nnc(-c4ccccc4)n3n2)CC1)c1ccc(Cl)cc1	-4	nt
O=C(CN1CCN(c2cccc(Cl)c2)CC1)Nc1ccnn1Cc1cccc(Cl)c1	nt	i
O=C(Nc1ccccc1)c1nc2c(o1)CCN(Cc1ccc(O)cc1)CC2	17	i
SMILES	IP6K1 inh	KDM5B inh
C#CCNC(=O)C1CCN(Cc2ccccc2-c2ccc(C)c(Cl)c2)CC1	1	nt
O=C(Nc1nccs1)C1CC(=O)N(c2n[nH]c3cccc(F)c23)C1 (stereo not drawn)	-2	i
COC(=O)CNC(=O)c1cc(-c2ccccc2C(F)(F)F)nc2c1cnn2C	-6	nt
CCc1noc(-c2ccn3c(CNC(=O)c4ccc(C)c(C)c4)nnc3c2)n1	7	3.2µM*
Cc1ccc(NC(=O)c2cc3c(N(C)Cc4ccccc4)nc(C)cn3n2)c(F)c1	15	10µM*
O=C(Nc1cc(F)ccc1Cl)c1cc2n(n1)CC(c1ccc(Br)cc1)OC2 (stereo not drawn)	-1	25µM*
FC(F)(F)c1ccc2nc([C@H]3CCN(C4CCCCC4)C3)[nH]c2c1	7	?
Cn1cc(CN2Cc3c(cc(N4CCOCC4)nc3-c3cccnc3)C2=O)cn1	16	35µM*
O=C(O)c1cncc(C(=O)O)c1	nt	i
O=C(NCc1ccc(F)cc1)C1(Cc2nc3ccccc3s2)CCCC1	nt	i
CCC(O)C1CCN(C(=O)c2cnn3cc(CN(CC)CC)cnc23)CC1 (stereo not drawn)	-4	i
COC(=O)[C@@H]1Cc2c([nH]c3ccccc23)[C@H]2C[C@@H](NCCN3CCOCC3)C[C@@H](c3ccc(C(F)(F)F)cc3)N21	-7	?
CN1CC(=O)N(C2CCCNC2)Cc2c(NCCOc3ccccc3)ncnc21 (stereo not drawn)	-5	45µM*
COc1ccc(N2CC(c3noc(-c4ccc5c(c4)OCO5)n3)CC2=O)cc1OC (stereo not drawn)	-8	?
COCc1nnc2n1CCC(NC(=O)Cc1c[nH]c3ccccc13)CC2 (stereo not drawn)	2	i
Cc1ccc(C(=O)Oc2c(S(=O)(=O)c3ccccc3)c(C)nn2-c2ccccc2)cc1	-22	?
